Data published in PubChem BioAssay.

assay: blockers of RIG-like receptor reporter activation – cell-based, Sendai virus stimulus, luciferase, 10K MLSCN set, TLR/RLR signaling modifier project, primary screen (AID 602276); conditions: HEK293 RL24 IRF3 luciferase reporter, at 10 µM, active compounds read high;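 also: firefly luciferase from ISG56 promoter only with Renilla not read in this screen; 0% = Sendai virus plus DMSO and 100% = medium plus DMSO without virus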

inhibition, inactive:
O=C(OCC(=O)c1cccs1)C1=COCCO1 -24.9%
Cc1ccc(-c2cn3cccnc3n2)cc1NC(=O)c1ccc(Br)o1 -11.9%
Cc1cnc(NC(=O)CSc2nc3ccccc3c(=O)[nH]2)s1 2.98%
CCCCn1nnnc1NCc1cccs1 4.2%
CCCOc1cccc(NC(=O)c2c(-c3ccccc3)noc2C)c1 12.6%
CCC(=O)N1C(=O)CCN(C(C)=O)c2ccccc21 13.1%
O=C(NCc1ccc2c(c1)OCO2)C1CCC(CNc2c(N3CCCCC3)c(=O)c2=O)CC1 (stereo not given) 7.38%
O=C(Cc1c(F)cccc1Cl)Nc1ccncc1 12.9%
CSc1nc(N2CCOCC2)c2ccccc2n1 6.41%
Nc1ccc(-n2c(N)c(C(=O)NCc3ccc4c(c3)OCO4)c3nc4ccccc4nc32)cc1 20.1%
COc1ccc(S(=O)(=O)Cc2ccc(C(=O)N3CCOCC3)o2)cc1 8.1%
Cc1sc2nc(SCC(=O)N3CCN(CCO)CC3)n(-c3ccccc3)c(=O)c2c1C 16.8%
CCc1ccc(C2CC(c3cccc(OC)c3)n3nc(N)nc3N2)cc1 (stereo not given) 11.5%
CCCc1cc(C(=O)Nc2ccccc2C(=O)OC)no1 -14.6%
COc1cccc(C(=O)Nc2c(C(N)=O)oc3ccccc23)c1 10.6%
Nc1nc2n(n1)C(c1cccc(Cl)c1)CC(c1ccc(F)cc1)N2 (stereo not given) 11.8%
O=C(O)C1CCCN1c1ncnc2c1oc1ccccc12 (stereo not given) 5.71%
Cc1cc(C)nc(NS(=O)(=O)c2ccc(NC(=O)Cn3c(=O)oc4ccccc43)cc2)n1 9.3%
CCCCn1c(CN(C)Cc2ccccc2)nc2c1c(=O)n(C)c(=O)n2C -18.7%
Oc1cccc(Nc2nc(NCC3CCCO3)c3ccccc3n2)c1 (stereo not given) 14.4%
Cc1ccc(-n2c(SCC3CCCCO3)nnc2-c2ccco2)cc1 (stereo not given) 20.5%
Cc1ccc(S(=O)(=O)NCCSc2nnnn2-c2ccc(C(N)=O)cc2)cc1 -0.501%
CCN1CCN(CCNC(=O)c2cn(C(C)c3ccccc3F)nn2)CC1 (stereo not given) 12%
C(#Cc1ccccc1)Cn1nnc2ccccc21 -41.6%
Cc1nccn1CCCN1C(=O)OC2(CCCCC2)C1(C)O (stereo not given) 4.87%
CCOc1cc2[nH]c(=S)n(CC3CCCO3)c(=O)c2cc1OCC (stereo not given) -8.82%
Cc1ccccc1Cn1ccc(NC(=O)c2cnn3c(C(F)(F)F)cc(-c4ccco4)nc23)n1 19.2%
O=C1c2ccccc2C(Nc2ccc3nc(-c4cccnc4)[nH]c3c2)N1Cc1ccco1 (stereo not given) -7.53%
CCOc1ccc(N(CC(=O)NC2CCCC(C)C2C)S(=O)(=O)c2c(C)noc2C)cc1 (stereo not given) 1.67%
CCOC(=O)Cn1ncc(-c2ccccc2)c1N -14.7%
CS(=O)(=O)N(CC(=O)Nc1cccc(F)c1)Cc1ccccc1 5.19%
Cc1cc(/C=N/n2cnnc2)c(C)n1-c1cccc(Cl)c1 13.2%
CCOC(=O)c1[nH]c(C)c(C(=O)Nc2ccc(C)cc2C)c1C 1.87%
CCOC(=O)n1c(SCC(=O)N(CC)CC)nc2ccccc21 0.265%
CCNc1ccc2c(Cl)cc(=O)oc2c1 4.11%
COCCCNC(=O)CCCn1c(=O)c2ccccc2n(CC(=O)Nc2c(C)cccc2C)c1=O 8.62%
CC(=O)NC(C)C(=O)OCC(=O)Nc1ccc(Br)cc1 (stereo not given) 20%
O=C1c2ccccc2C(Nc2ccc(F)cc2F)N1CCN1CCOCC1 (stereo not given) 13.8%
COC(=O)[C@H](CCSC)NC(=O)Nc1cc(C)ccc1C 11.7%
CC(=O)Nc1ccc(NC(=O)C(C)Oc2ccccc2F)cc1 (stereo not given) 9.2%

assay: TLR3 IRF3 reporter activation blockers – cell-based, poly I:C stimulus, luciferase, 10K MLSCN set, primary screen (AID 602277;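 active = inhibition of the reporter signal at or above 50%; inactive = inhibition below 50%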); conditions: HEK293-TLR3 RL24 IRF3 luciferase reporter, at 10 µM, active compounds read high

inhibition, inactive:
O=C(OCC(=O)c1cccs1)C1=COCCO1 -83.1%
Cc1ccc(-c2cn3cccnc3n2)cc1NC(=O)c1ccc(Br)o1 -53%
Cc1cnc(NC(=O)CSc2nc3ccccc3c(=O)[nH]2)s1 -0.232%
CCCCn1nnnc1NCc1cccs1 -0.68%
CCCOc1cccc(NC(=O)c2c(-c3ccccc3)noc2C)c1 18%
CCC(=O)N1C(=O)CCN(C(C)=O)c2ccccc21 20.6%
O=C(NCc1ccc2c(c1)OCO2)C1CCC(CNc2c(N3CCCCC3)c(=O)c2=O)CC1 (stereo not given) 24.7%
O=C(Cc1c(F)cccc1Cl)Nc1ccncc1 11.9%
CSc1nc(N2CCOCC2)c2ccccc2n1 -10.5%
Nc1ccc(-n2c(N)c(C(=O)NCc3ccc4c(c3)OCO4)c3nc4ccccc4nc32)cc1 3.26%
COc1ccc(S(=O)(=O)Cc2ccc(C(=O)N3CCOCC3)o2)cc1 19.3%
Cc1sc2nc(SCC(=O)N3CCN(CCO)CC3)n(-c3ccccc3)c(=O)c2c1C 31%
CCc1ccc(C2CC(c3cccc(OC)c3)n3nc(N)nc3N2)cc1 (stereo not given) 25.7%
CCCc1cc(C(=O)Nc2ccccc2C(=O)OC)no1 -14.1%
COc1cccc(C(=O)Nc2c(C(N)=O)oc3ccccc23)c1 25.5%
Nc1nc2n(n1)C(c1cccc(Cl)c1)CC(c1ccc(F)cc1)N2 (stereo not given) 25.8%
O=C(O)C1CCCN1c1ncnc2c1oc1ccccc12 (stereo not given) 5.35%
Cc1cc(C)nc(NS(=O)(=O)c2ccc(NC(=O)Cn3c(=O)oc4ccccc43)cc2)n1 25.4%
CCCCn1c(CN(C)Cc2ccccc2)nc2c1c(=O)n(C)c(=O)n2C -58.3%
Oc1cccc(Nc2nc(NCC3CCCO3)c3ccccc3n2)c1 (stereo not given) -32.6%
Cc1ccc(-n2c(SCC3CCCCO3)nnc2-c2ccco2)cc1 (stereo not given) 25.2%
Cc1ccc(S(=O)(=O)NCCSc2nnnn2-c2ccc(C(N)=O)cc2)cc1 12.6%
CCN1CCN(CCNC(=O)c2cn(C(C)c3ccccc3F)nn2)CC1 (stereo not given) 9.63%
C(#Cc1ccccc1)Cn1nnc2ccccc21 -170%
Cc1nccn1CCCN1C(=O)OC2(CCCCC2)C1(C)O (stereo not given) 17.2%
CCOc1cc2[nH]c(=S)n(CC3CCCO3)c(=O)c2cc1OCC (stereo not given) 15.8%
Cc1ccccc1Cn1ccc(NC(=O)c2cnn3c(C(F)(F)F)cc(-c4ccco4)nc23)n1 32%
O=C1c2ccccc2C(Nc2ccc3nc(-c4cccnc4)[nH]c3c2)N1Cc1ccco1 (stereo not given) -13.9%
CCOc1ccc(N(CC(=O)NC2CCCC(C)C2C)S(=O)(=O)c2c(C)noc2C)cc1 (stereo not given) 38.3%
CCOC(=O)Cn1ncc(-c2ccccc2)c1N -27.5%
CS(=O)(=O)N(CC(=O)Nc1cccc(F)c1)Cc1ccccc1 30.7%
Cc1cc(/C=N/n2cnnc2)c(C)n1-c1cccc(Cl)c1 21.5%
CCOC(=O)c1[nH]c(C)c(C(=O)Nc2ccc(C)cc2C)c1C 16.3%
CCOC(=O)n1c(SCC(=O)N(CC)CC)nc2ccccc21 -26.4%
CCNc1ccc2c(Cl)cc(=O)oc2c1 -1.88%
COCCCNC(=O)CCCn1c(=O)c2ccccc2n(CC(=O)Nc2c(C)cccc2C)c1=O 32.1%
CC(=O)NC(C)C(=O)OCC(=O)Nc1ccc(Br)cc1 (stereo not given) 13.9%
O=C1c2ccccc2C(Nc2ccc(F)cc2F)N1CCN1CCOCC1 (stereo not given) 38.8%
COC(=O)[C@H](CCSC)NC(=O)Nc1cc(C)ccc1C 31%
CC(=O)Nc1ccc(NC(=O)C(C)Oc2ccccc2F)cc1 (stereo not given) 12.4%
